# About 2,000 (36%) of roughly 5,500 compounds were called active. Inconclusive results (about 18%) are left out. This is one part of the list. Values without a mark were called inactive. No stated cut-off is given here; in the data, active means normalized growth mostly below about 0.91 (no sharp cut-off); inconclusive means no clear call, values can overlap the other calls; inactive means mostly above about 0.92.
# Test: chemical genetic growth profiling, strain panel (AID 1159580);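 further: tested at 20 µM; growth read once vehicle control cultures reached saturation at 30 °C; 1 = growth at the plate median or of vehicle wells; lower values mean less growth of the strain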
# Details: S. cerevisiae deletion strains, growth OD
# [1] = locus YAR019C, strain CDC15, hits give low values
# [2] = locus YBL105C, strain PKC1, hits give low values
# [3] = locus YBR135W, strain CKS1, hits give low values
# [4] = locus YBR136W, strain MEC1, hits give low values
# [5] = locus YBR160W, strain CDC28, hits give low values
# [6] = locus YDL017W, strain CDC7, hits give low values
# [7] = locus YDL028C, strain MPS1, hits give low values
# [8] = locus YDL101C, strain DUN1, hits give low values
# [9] = locus YDL108W, strain KIN28, hits give low values
# [10] = locus YDL132W, strain cdc53, hits give low values
# [11] = locus YDL214C, strain PRR2, hits give low values
# [12] = locus YDR052C, strain DBF4, hits give low values
# [13] = locus YDR054C, strain cdc34, hits give low values
# [14] = locus YDR226W, strain ADK1, hits give low values
# [15] = locus YDR477W, strain SNF1, hits give low values
# [16] = locus YER123W, strain YCK3, hits give low values
# [17] = locus YER133W, strain GLC7, hits give low values
# [18] = locus YFL009W, strain cdc4, hits give low values
# [19] = locus YFL029C, strain CAK1, hits give low values
# [20] = locus YFR003C, strain YPI1, hits give low values
# [21] = locus YFR019W, strain FAB1, hits give low values
# [22] = locus YFR028C, strain CDC14, hits give low values
# [23] = locus YGR040W, strain KSS1, hits give low values
# [24] = locus YGR052W, strain FMP48, hits give low values
# [25] = locus YGR092W, strain DBF2, hits give low values
# [26] = locus YHR030C, strain SLT2, hits give low values
# [27] = locus YHR079C, strain IRE1, hits give low values
# [28] = locus YHR082C, strain KSP1, hits give low values
# [29] = locus YHR205W, strain SCH9, hits give low values
# [30] = locus YIL147C, strain SLN1, hits give low values
# [31] = locus YJL095W, strain BCK1, hits give low values
# [32] = locus YJL128C, strain PBS2, hits give low values
# [33] = locus YJL157C, strain FAR1, hits give low values
# [34] = locus YJR016C, strain ILV3, hits give low values
# [35] = locus YJR066W, strain TOR1 (second series), hits give low values
# [36] = locus YJR066W, strain TOR1, hits give low values
# [37] = locus YKL048C, strain ELM1, hits give low values
# [38] = locus YKL067W, strain YNK1, hits give low values
# [39] = locus YKL101W, strain HSL1, hits give low values
# [40] = locus YKL193C, strain SDS22, hits give low values
# [41] = locus YKL203C, strain TOR2, hits give low values
# [42] = locus YLR113W, strain HOG1, hits give low values
# [43] = locus YLR133W, strain CKI1, hits give low values
# [44] = locus YLR403W, strain SFP1, hits give low values
# [45] = locus YML070W, strain DAK1, hits give low values
# [46] = locus YMR001C, strain CDC5, hits give low values
# [47] = locus YMR205C, strain PFK2 (second series), hits give low values
# [48] = locus YMR277W, strain FCP1, hits give low values
# [49] = locus YNL006W, strain LST8, hits give low values
# [50] = locus YNL020C, strain ARK1, hits give low values
# [51] = locus YNL161W, strain CBK1, hits give low values
# [52] = locus YNL183C, strain NPR1, hits give low values
# [53] = locus YNL207W, strain RIO2, hits give low values
# [54] = locus YNL222W, strain SSU72, hits give low values
# [55] = locus YNL307C, strain MCK1 (second series), hits give low values
# [56] = locus YOL078W, strain AVO1, hits give low values
# [57] = locus YOL136C, strain PFK27, hits give low values
# [58] = locus YOR061W, strain CKA2, hits give low values
# [59] = locus YOR119C, strain RIO1, hits give low values
# [60] = locus YOR231W, strain MKK1, hits give low values
# [61] = locus YOR329C, strain SCD5, hits give low values
# [62] = locus YPL031C, strain PHO85, hits give low values
# [63] = locus YPL153C, strain RAD53, hits give low values
# [64] = locus YPL209C, strain IPL1, hits give low values
# [65] = locus YPL256C, strain CLN2, hits give low values
# [66] = locus YPR025C, strain CCL1, hits give low values
# [67] = locus YPR106W, strain ISR1, hits give low values
# [68] = locus YPR111W, strain DBF20, hits give low values
# [69] = strain NNK1, hits give low values
# [70] = strain TSCII, hits give low values
smiles,measurement,setting,value
O=C(c1ccccc1)c1cc(Cl)ccc1NC(=S)Nc1ccc(F)cc1,normalized growth,[1],0.984
same,normalized growth,[2],0.992
same,normalized growth,[3],0.99
same,normalized growth,[4],0.987
same,normalized growth,[5],0.998
same,normalized growth,[6],0.996
same,normalized growth,[7],0.994
same,normalized growth,[8],0.996
same,normalized growth,[9],0.985
same,normalized growth,[10],0.992
same,normalized growth,[11],0.968
same,normalized growth,[12],0.994
same,normalized growth,[13],0.994
same,normalized growth,[14],0.993
same,normalized growth,[15],0.982
same,normalized growth,[16],0.95
same,normalized growth,[17],0.977
same,normalized growth,[18],0.986
same,normalized growth,[19],0.987
same,normalized growth,[20],0.988
same,normalized growth,[21],0.945
same,normalized growth,[22],0.991
same,normalized growth,[23],0.967
same,normalized growth,[24],1.02
same,normalized growth,[25],0.989
same,normalized growth,[26],0.97
same,normalized growth,[27],0.997
same,normalized growth,[28],1.12
same,normalized growth,[29],0.988
same,normalized growth,[30],0.994
same,normalized growth,[31],0.988
same,normalized growth,[32],0.947
same,normalized growth,[33],0.962
same,normalized growth,[34],0.988
same,normalized growth,[35],0.937
same,normalized growth,[36],1.05
same,normalized growth,[37],0.99
same,normalized growth,[38],0.968
same,normalized growth,[39],0.971
same,normalized growth,[40],0.991
same,normalized growth,[41],1
same,normalized growth,[42],0.858 (active)
same,normalized growth,[43],0.983
same,normalized growth,[44],0.974
same,normalized growth,[45],0.978
same,normalized growth,[46],0.995
same,normalized growth,[47],0.977
same,normalized growth,[48],0.976
same,normalized growth,[49],0.992
same,normalized growth,[50],0.983
same,normalized growth,[51],0.992
same,normalized growth,[52],1.02
same,normalized growth,[53],0.992
same,normalized growth,[54],0.987
same,normalized growth,[55],0.968
same,normalized growth,[56],0.999
same,normalized growth,[57],0.969
same,normalized growth,[58],0.973
same,normalized growth,[59],1.05
same,normalized growth,[60],0.994
same,normalized growth,[61],0.993
same,normalized growth,[62],0.969
same,normalized growth,[63],0.988
same,normalized growth,[64],0.993
same,normalized growth,[65],0.985
same,normalized growth,[66],0.99
same,normalized growth,[67],0.997
same,normalized growth,[68],0.963
same,normalized growth,[69],0.995
same,normalized growth,[70],0.991
CCOC(=O)/C(=N/Nc1c(Cl)cccc1Cl)c1csc(N)n1,normalized growth,[1],0.968
same,normalized growth,[2],0.982
same,normalized growth,[3],0.973
same,normalized growth,[4],0.972
same,normalized growth,[5],0.984
same,normalized growth,[6],0.98
same,normalized growth,[7],0.975
same,normalized growth,[8],0.986
same,normalized growth,[9],0.97
same,normalized growth,[10],0.971
same,normalized growth,[11],0.89
same,normalized growth,[12],0.973
same,normalized growth,[13],0.996
same,normalized growth,[14],0.973
same,normalized growth,[15],0.864
same,normalized growth,[16],0.906
same,normalized growth,[17],0.868
same,normalized growth,[18],0.959
same,normalized growth,[19],0.966
same,normalized growth,[20],0.97
same,normalized growth,[21],0.971
same,normalized growth,[22],0.968
same,normalized growth,[23],0.884
same,normalized growth,[24],0.933
same,normalized growth,[25],0.834
same,normalized growth,[26],0.69 (active)
same,normalized growth,[27],0.837
same,normalized growth,[28],0.973
same,normalized growth,[29],0.994
same,normalized growth,[30],0.968
same,normalized growth,[31],0.873
same,normalized growth,[32],0.995
same,normalized growth,[33],0.864
same,normalized growth,[34],0.976
same,normalized growth,[35],0.868
same,normalized growth,[36],0.906
same,normalized growth,[37],0.986
same,normalized growth,[38],0.892
same,normalized growth,[39],0.918
same,normalized growth,[40],0.976
same,normalized growth,[41],0.921
same,normalized growth,[42],0.801 (active)
same,normalized growth,[43],0.913
same,normalized growth,[44],0.864
same,normalized growth,[45],0.889
same,normalized growth,[46],0.976
same,normalized growth,[47],0.925
same,normalized growth,[48],0.975
same,normalized growth,[49],0.968
same,normalized growth,[50],0.904
same,normalized growth,[51],0.969
same,normalized growth,[52],0.91
same,normalized growth,[53],0.947
same,normalized growth,[54],0.969
same,normalized growth,[55],0.898
same,normalized growth,[56],0.978
same,normalized growth,[57],0.893
same,normalized growth,[58],0.906
same,normalized growth,[59],0.975
same,normalized growth,[60],0.864
same,normalized growth,[61],0.975
same,normalized growth,[62],0.852
same,normalized growth,[63],0.858
same,normalized growth,"locus YPL204W, strain HRR25, hits give low values",0.805
same,normalized growth,[64],0.973
same,normalized growth,[65],0.859 (active)
same,normalized growth,[66],0.976
same,normalized growth,[67],0.966
same,normalized growth,[68],0.947
same,normalized growth,[69],0.97
same,normalized growth,[70],0.963
